“And” between values parts separate entries of the source, which are not always exact repeats. Equal entries are not always repeated. Screen size: about 5,500 compounds; about 2,000 (36%) were called active. Roughly 18% stayed inconclusive and do not appear here. No stated cut-off is given here; in the data, active means normalized growth mostly below about 0.91 (no sharp cut-off); inconclusive means no clear call, values can overlap the other calls; inactive means mostly above about 0.92. The list shows a part of the results.
Test: chemical genetic growth profiling, strain panel (AID 1159580);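 further: tested at 20 µM; growth read once vehicle control cultures reached saturation at 30 °C; 1 = growth at the plate median or of vehicle wells; lower values mean less growth of the strain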
Settings: growth OD

Measured: normalized growth

C=C(C)[C@@H]1[C@H]2OC(=O)[C@@H]1[C@]1(O)C[C@H]3O[C@]34C(=O)O[C@H]2[C@]14C
inactive: S. cerevisiae deletion strains, locus YAL013W, strain DEP1, hits give low values 0.985 | S. cerevisiae deletion strains, locus YBR021W, strain FUR4, hits give low values 1.01 | S. cerevisiae deletion strains, locus YBR229C, strain ROT2, hits give low values 0.947 | S. cerevisiae deletion strains, locus YCL029C, strain bik1, hits give low values 0.997 | S. cerevisiae deletion strains, locus YDL035C, strain GPR1, hits give low values 0.987 | S. cerevisiae deletion strains, locus YDL074C, strain BRE1, hits give low values 1.02 | S. cerevisiae deletion strains, locus YDL101C, strain DUN1, hits give low values 0.98 | S. cerevisiae deletion strains, locus YDL134C, strain PPH21, hits give low values 0.988 | S. cerevisiae deletion strains, locus YDL185W, strain tfp1, hits give low values 1 | S. cerevisiae deletion strains, locus YDL192W, strain arf1, hits give low values 0.99 | S. cerevisiae deletion strains, locus YDR101C, strain arx1, hits give low values 1 | S. cerevisiae deletion strains, locus YDR150W, strain NUM1, hits give low values 0.971 | S. cerevisiae deletion strains, locus YDR162C, strain NBP2, hits give low values 0.987 | S. cerevisiae deletion strains, locus YDR318W, strain mcm21, hits give low values 1.01 | S. cerevisiae deletion strains, locus YDR388W, hits give low values 1.01 | S. cerevisiae deletion strains, locus YDR502C, strain sam2, hits give low values 0.994 | S. cerevisiae deletion strains, locus YEL061C, strain CIN8, hits give low values 0.987 | S. cerevisiae deletion strains, locus YER110C, hits give low values 0.973 | S. cerevisiae deletion strains, locus YER155C, strain BEM2, hits give low values 0.999 | S. cerevisiae deletion strains, locus YER167W, strain BCK2, hits give low values 1 | S. cerevisiae deletion strains, locus YGL078C, strain dbp3, hits give low values 0.994 | S. cerevisiae deletion strains, locus YGL086W, strain mad1, hits give low values 0.99 | S. cerevisiae deletion strains, locus YGL248W, strain PDE1, hits give low values 0.98 | S. cerevisiae deletion strains, locus YGR078C, strain PAC10, hits give low values 1.01 | S. cerevisiae deletion strains, locus YGR135W, strain pre9, hits give low values 1 | S. cerevisiae deletion strains, locus YGR229C, strain SMI1, hits give low values 1.01 | S. cerevisiae deletion strains, locus YGR252W, strain gcn5, hits give low values 0.95 | S. cerevisiae deletion strains, locus YHR030C, strain SLT2, hits give low values 0.996 and 1.03 | S. cerevisiae deletion strains, locus YHR079C, strain IRE1 (second series), hits give low values 1 | S. cerevisiae deletion strains, locus YHR079C, strain IRE1, hits give low values 0.993 | S. cerevisiae deletion strains, locus YHR094C, strain hxt1, hits give low values 0.996 | S. cerevisiae deletion strains, locus YHR129C, strain ARP1, hits give low values 1 | S. cerevisiae deletion strains, locus YHR200W, strain rpn10, hits give low values 1 | S. cerevisiae deletion strains, locus YIL066C, strain RNR3, hits give low values 0.97 | S. cerevisiae deletion strains, locus YIL073C, strain SPO22, hits give low values 0.982 | S. cerevisiae deletion strains, locus YIL125W, strain kgd1, hits give low values 0.99 | S. cerevisiae deletion strains, locus YIR030C, strain dcg1, hits give low values 0.99 | S. cerevisiae deletion strains, locus YJL095W, strain BCK1, hits give low values 1.02 and 0.989 | S. cerevisiae deletion strains, locus YJL134W, strain LCB3, hits give low values 0.984 | S. cerevisiae deletion strains, locus YJL168C, strain set2, hits give low values 1 | S. cerevisiae deletion strains, locus YJL187C, strain SWE1 (second series), hits give low values 0.986 | S. cerevisiae deletion strains, locus YJR043C, strain POL32, hits give low values 1.02 | S. cerevisiae deletion strains, locus YJR066W, strain TOR1, hits give low values 0.962 | S. cerevisiae deletion strains, locus YJR075W, strain HOC1, hits give low values 1 | S. cerevisiae deletion strains, locus YKL009W, strain mrt4, hits give low values 0.96 | S. cerevisiae deletion strains, locus YKL068W, hits give low values 0.997 | S. cerevisiae deletion strains, locus YKL085W, strain MDH1 (second series), hits give low values 0.996 | S. cerevisiae deletion strains, locus YKL085W, strain MDH1, hits give low values 0.996 | S. cerevisiae deletion strains, locus YKL190W, strain CNB1, hits give low values 1 | S. cerevisiae deletion strains, locus YKR001C, strain vps1, hits give low values 1.01 | S. cerevisiae deletion strains, locus YLR039C, strain RIC1, hits give low values 0.972 | S. cerevisiae deletion strains, locus YLR058C, strain SHM2, hits give low values 0.964 | S. cerevisiae deletion strains, locus YLR102C, strain apc9, hits give low values 1 | S. cerevisiae deletion strains, locus YLR113W, strain HOG1, hits give low values 0.982 | S. cerevisiae deletion strains, locus YLR262C, strain YPT6, hits give low values 0.93 | S. cerevisiae deletion strains, locus YLR268W, strain sec22, hits give low values 1.07 | S. cerevisiae deletion strains, locus YLR330W, strain CHS5, hits give low values 0.983 | S. cerevisiae deletion strains, locus YLR342W, strain FKS1 (second series), hits give low values 1.01 | S. cerevisiae deletion strains, locus YLR371W, strain rom2, hits give low values 0.988 | S. cerevisiae deletion strains, locus YLR418C, strain cdc73, hits give low values 0.998 | S. cerevisiae deletion strains, locus YML016C, strain PPZ1, hits give low values 0.982 | S. cerevisiae deletion strains, locus YML032C, strain rad52, hits give low values 1.02 | S. cerevisiae deletion strains, locus YML124C, strain tub3, hits give low values 0.992 | S. cerevisiae deletion strains, locus YMR078C, strain ctf18, hits give low values 1 | S. cerevisiae deletion strains, locus YMR223W, strain ubp8, hits give low values 0.983 | S. cerevisiae deletion strains, locus YMR263W, strain SAP30, hits give low values 1.01 | S. cerevisiae deletion strains, locus YMR307W, strain GAS1, hits give low values 0.987 | S. cerevisiae deletion strains, locus YNL067W, strain RPL9B, hits give low values 1.02 | S. cerevisiae deletion strains, locus YNL128W, strain TEP1, hits give low values 0.976 | S. cerevisiae deletion strains, locus YNL153C, strain GIM3, hits give low values 0.998 | S. cerevisiae deletion strains, locus YNL183C, strain NPR1, hits give low values 0.954 | S. cerevisiae deletion strains, locus YNL233W, strain BNI4, hits give low values 1 | S. cerevisiae deletion strains, locus YNL250W, strain rad50, hits give low values 0.975 | S. cerevisiae deletion strains, locus YNL271C, strain bni1, hits give low values 1.01 | S. cerevisiae deletion strains, locus YNL298W, strain CLA4, hits give low values 0.999 | S. cerevisiae deletion strains, locus YNL307C, strain MCK1, hits give low values 0.987 | S. cerevisiae deletion strains, locus YNL322C, strain KRE1, hits give low values 0.994 | S. cerevisiae deletion strains, locus YNR052C, strain pop2, hits give low values 1 | S. cerevisiae deletion strains, locus YOL006C, strain TOP1, hits give low values 1.03 | S. cerevisiae deletion strains, locus YOL012C, strain htz1 0.801 | S. cerevisiae deletion strains, locus YOL147C, strain pex11, hits give low values 0.991 | S. cerevisiae deletion strains, locus YOR061W, strain CKA2, hits give low values 0.976 | S. cerevisiae deletion strains, locus YOR069W, strain VPS5, hits give low values 0.98 | S. cerevisiae deletion strains, locus YOR136W, strain idh2, hits give low values 0.986 | S. cerevisiae deletion strains, locus YOR144C, strain elg1, hits give low values 0.997 | S. cerevisiae deletion strains, locus YOR184W, strain ser1, hits give low values 0.985 | S. cerevisiae deletion strains, locus YOR231W, strain MKK1, hits give low values 1.02 | S. cerevisiae deletion strains, locus YOR316C, strain cot1, hits give low values 0.995 | S. cerevisiae deletion strains, locus YPL055C, strain LGE1, hits give low values 0.978 | S. cerevisiae deletion strains, locus YPL241C, strain CIN2, hits give low values 0.994 | S. cerevisiae deletion strains, locus YPL256C, strain CLN2, hits give low values 1.05 | S. cerevisiae deletion strains, locus YPR119W, strain clb2, hits give low values 0.991 | S. cerevisiae deletion strains, locus YPR141C, strain kar3, hits give low values 0.981 | S. cerevisiae deletion strains, locus YPR163C, strain tif3, hits give low values 1 | S. cerevisiae deletion strains, locus YPR167C, strain met16, hits give low values 1 | S. cerevisiae deletion strains, strain wtn01, hits give low values 1.02 | S. cerevisiae strains, strain wild type, hits give low values 0.981
